In PubChem BioAssay (EPA / NIEHS):
Results filed as inconclusive are left out. Calls of active or inactive are those of the source. How the source made its calls: active means hit-call score of the fitted dose curve at least 0.9, where 1 is the maximum; inconclusive means response in the unintended direction; inactive means score below 0.9.

Read-out: Cytochrome P450 3A4 (Homo sapiens) (UniProt P08684)
Test: CLD_CYP3A4_6hr: CellzDirect (CLD) Gene Expression Assay for xenobiotic metabolism (CYP3A4) at 6 hours (AID 2283680)
Protocol: CLD_6hr is a cell-based, multiplexed-readout assay that uses hepatocyte, a human liver primary cell, with measurements taken at 6 hours after chemical dosing in a 96-well plate.CLD_CYP3A4_6hr is one of 16 assay component(s) measured or calculated from the CLD_6hr assay. It is designed to make measurements of mRNA induction, a form of inducible reporter, as detected with chemiluminescence signals by Quantitative Nuclease Protection Assay (qNPA) technology.Data from the assay component CLD_CYP3A4_6hr was analyzed at the endpoint, CLD_CYP3A4_6hr, in the positive analysis fitting direction relative to DMSO as the negative control and baseline of activity. Using a type of inducible reporter, gain-of-signal activity can be used to understand changes in the reporter gene as they relate to the gene CYP3A4. Furthermore, this assay endpoint can be referred to as a primary readout. To generalize the intended target to other relatable targets, this assay endpoint is annotated to the cyp intended target family, where subfamily is xenobiotic metabolism.
Human hepatocyte cultures were treated daily for two consecutive days with fresh dosing solutions containing appropriate concentrations of the 320 ToxCast chemicals (chemical identities were blinded to CellzDirect and other ToxCast collaborators), vehicle control (0.2% DMSO), and positive control inducers as summarized in Table 1. Due to the large number of treatment groups and chemicals examined, the ToxCast chemicals were divided into two groups (spanning two independent cultures of hepatocytes from separate donor preparations (Hu778: ToxCast plates 1 and 2; Hu776: ToxCast plates 3 and 4). Each preparation of human hepatocyte cultures was treated with respective vehicle control, medium only control, set of six positive controls/reference chemicals for the five hepatic receptor pathways, and a subset of eight of the ToxCast chemicals (indoxacarb, pyrithiobac-sodium, norflurazon, cyhalofop-butyl, methomyl, thiram, acetochlor, and propiconazole). These replicate data, coupled with internal replicates designed within the blinded ToxCast chemical library, provided additional data to evaluate interindividual differences between hepatocyte preparations and their potential impact on chemical profiles.Cell morphology and integrity were evaluated using phase-contrast microscopy as an indicator of hepatocyte cell health (Tyson & Green, 1987). Cultures for each treatment group (i.e., media, vehicle [0.2% DMSO], positive control inducers [multiple concentrations], and the ToxCast chemicals [multiple concentrations]) were observed and cell morphology was assessed relative to vehicle control cultures at each harvest time point (0, 6, 24, or 48 h). […] Images were evaluated at the conclusion of the study to assess changes in cell integrity and account for the effects of chemical exposure on uncharacteristic changes in concentration-dependent gene expression profiles. The results from these determinations of apparent cytotoxicity were annotated (yes/no) alongside the corresponding qNPA data for reference.At the conclusion of each treatment period, hepatocyte cultures (96-well) were washed with 1 volume of HBSS, lysed by addition of 25 ul ArrayPlate lysis buffer (HTG, Tucson, AZ), and 70 ul/well of Denaturation Oil, denatured by incubation at 95C for 10 min, and frozen at approximately -70C until analysis by nuclease protection assay (qNPA) (Roberts et al., 2007). For qNPA analysis, cell lysates were thawed at 50C for approximately 30 min, qNPA probes were added, and samples were incubated at 95C for 10 min to begin the detection process by denaturing the target RNA, dissociating the duplexes and secondary structure hybridization. At the conclusion of the hybridization period, S1 nuclease reagent was added to each sample to digest all nonprotected nucleotides at 50C for 60-90 min. […]

Sequence of Cytochrome P450 3A4 (Homo sapiens) (P08684 whole entry, looked up): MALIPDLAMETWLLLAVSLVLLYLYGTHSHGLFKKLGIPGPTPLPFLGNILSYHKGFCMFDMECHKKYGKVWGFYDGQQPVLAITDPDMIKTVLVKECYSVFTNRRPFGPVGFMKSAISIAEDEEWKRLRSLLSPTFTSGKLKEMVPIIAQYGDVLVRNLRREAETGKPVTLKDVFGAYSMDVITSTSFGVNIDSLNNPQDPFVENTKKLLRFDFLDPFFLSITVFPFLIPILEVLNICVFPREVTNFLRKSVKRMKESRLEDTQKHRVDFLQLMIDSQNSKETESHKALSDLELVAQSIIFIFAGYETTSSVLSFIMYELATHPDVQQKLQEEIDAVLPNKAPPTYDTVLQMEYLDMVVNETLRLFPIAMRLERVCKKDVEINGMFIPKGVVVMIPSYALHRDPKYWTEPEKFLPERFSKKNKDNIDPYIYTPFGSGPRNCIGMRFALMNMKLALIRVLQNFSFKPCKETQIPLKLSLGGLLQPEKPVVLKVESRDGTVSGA

SMILES	outcome	AC50
CNC(=S)S	inactive	
CC(C)Oc1cc(-n2nc(C(C)(C)C)oc2=O)c(Cl)cc1Cl		1.89 µM (active)
N#Cc1nn(-c2c(Cl)cc(C(F)(F)F)cc2Cl)c(N)c1S(=O)C(F)(F)F (stereo not drawn)	inactive	
CCCCOC(=O)c1ccccc1C(=O)OCCCC	inactive	
COP(N)(=O)SC (stereo not drawn)	inactive	
Cc1c(F)c(F)c(COC(=O)C2C(/C=C(\Cl)C(F)(F)F)C2(C)C)c(F)c1F (stereo not drawn)	inactive	
CCON=C(CC)C1=C(O)CC(c2c(C)cc(C)cc2C)CC1=O (stereo not drawn)	inactive	
CCOC(=O)C(Cl)Cc1cc(-n2nc(C)n(C(F)F)c2=O)c(F)cc1Cl (stereo not drawn)	inactive	
CCNc1nc(Cl)nc(NC(C)C)n1		20 µM (active)
CC(C)C1(C)N=C(c2nc3ccccc3cc2C(=O)O)NC1=O (stereo not drawn)	inactive	
N#CC(CCc1ccc(Cl)cc1)(Cn1cncn1)c1ccccc1 (stereo not drawn)	inactive	
COc1cnc(OC)n2nc(NS(=O)(=O)c3c(OCC(F)F)cccc3C(F)(F)F)nc12		8.34 µM (active)
CCOC(=O)CC(SP(=S)(OC)OC)C(=O)OCC (stereo not drawn)	inactive	
CCCC1COC(Cn2cncn2)(c2ccc(Cl)cc2Cl)O1 (stereo not drawn)	inactive	
CCc1nn(C)c(C(=O)NCc2ccc(C(C)(C)C)cc2)c1Cl	inactive	
COC(=O)C(C)Oc1ccc(Oc2ccc(Cl)cc2Cl)cc1 (stereo not drawn)	inactive	
CCCCNC(=O)OCC#CI		1.89 µM (active)

SMILES	outcome	AC50
COC(=O)C=C(C)OP(=O)(OC)OC	inactive	
CCOc1cc(Oc2ccc(C(F)(F)F)cc2Cl)ccc1[N+](=O)[O-]		5.4 µM (active)
C#CCOS(=O)OC1CCCCC1Oc1ccc(C(C)(C)C)cc1 (stereo not drawn)		1.89 µM (active)
Cc1ccc(-c2c(Cl)nc(C#N)n2S(=O)(=O)N(C)C)cc1		1.89 µM (active)
CC1=C(C(=O)Nc2ccccc2)SCCO1	inactive	
C=CCC1=C(C)C(OC(=O)C2C(C=C(C)C)C2(C)C)CC1=O (stereo not drawn)	inactive	
CNC(=O)ON=CC(C)(C)SC	inactive	
OC(c1ccc(Cl)cc1)(c1cncnc1)c1ccccc1Cl (stereo not drawn)	inactive	
C=CC1(C)OC(=O)N(c2cc(Cl)cc(Cl)c2)C1=O (stereo not drawn)	inactive	
CON(C)C(=O)Nc1ccc(Cl)c(Cl)c1	inactive	
CCCN(CCC)c1c([N+](=O)[O-])cc(S(N)(=O)=O)cc1[N+](=O)[O-]	inactive	
COc1nc(C)nc(NC(=O)NS(=O)(=O)c2ccccc2Cl)n1	inactive	
COP(=S)(OC)Oc1nc(Cl)c(Cl)cc1Cl	inactive	
COC(=O)N(OC)c1ccccc1COc1ccn(-c2ccc(Cl)cc2)n1	inactive	
COc1nc(C)nc(NC(=O)NS(=O)(=O)c2ccccc2CCC(F)(F)F)n1	inactive	
COc1nc(NC(C)C)nc(NC(C)C)n1	inactive	
